These results are taken from PubChem BioAssay AID1508600 (Functional Genomics Laboratory (NCATS/FGL), 2020).

The campaign covered roughly 53,000 sequences. About 3,700 (7%) were called active.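 How the source made its calls: active means gene knockdowns whose robust z-score for IL-1 alpha signal is at least 2 or at most -2, so actives lie on both sides; inactive means the rest.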 The sample as a whole holds a higher share of actives than the screen did.

The test in a line: Components of the Cytosolic LPS Sensing Pathway: Gene Identification via Genome-wide siRNA Screen.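 Further: robust z of the log signal after scaling to non-targeting control siRNA wells of the plate.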 The following applies: RAW264.7 macrophages, IL-1a HTRF, actives lie on both sides, screened at 100 nM (by protocol), cells primed 5 h with Pam3CSK4 first. Summed up: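 Supernatant IL-1a by HTRF from RAW264.7 cells primed with Pam3CSK4 (5 hours) and transfected with LipidA (24 hour) after 48h siRNA knockdown at 100 nM; cell viability checked with CellTiter-Glo.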
GGACCUUGUACCCAUUCCUTT against Prr5: the z-score is 1.01 (inactive).
Under GGAAGCAUCUCAUUAUUCATT against Lamp2 stands 0.0306 (inactive).
Under GGACGUGGAAAACCACAGUTT against Nphp4 stands 0.0474 (inactive); under GGAGAUUUCUUCCAUGGUCTT against Hspa2, 0.445 (inactive); under CCAUAUAUUAUGGACCUUATT against Hepacam2, -0.576 (inactive).
The same measure for GCCAGAGAUUCCUCAACGATT against Rpp21: -2.48 (active); for UUGUCAUUCACUUGAUGAATT against H2bu2: 0.238 (inactive); for AGACCUUGAGAACAUUCUUTT against Nkx2-6: 0.925 (inactive).
For GGAGAGAAAAAGUAAUAUCTT against Fgf1, the z-score was 0.843 (inactive).
Under GGUAUUGAGUAUCUUAGGUTT against Atf7 stands -0.543 (inactive).
The same measure for GUUUGUCUAGCUUCAGAUGTT against Rims4: 1.78 (inactive); for CGGGUAAUAAGGAUUUGGGTT against Cadm4: 2.05 (active); for “GGCAGAUGUACUGAUUAAATT against Tmprss11g”: 1.05 (inactive).
Under GGAAGCGUAAAUAAGUGUCTT against Emp2 stands 0.772 (inactive); under GCUGAAAGGAAUGUGCUCATT against Hspa8, -1.57 (inactive); under GCAUCAUGAGUCCCAUUCUTT against Olfr385, -0.276 (inactive).
CCUAGUACUUCGAAGAAAGTT against Tmem255a: the z-score is -2.62 (active).
For CGGAUUCGUCUGUUUUCUGTT against Ddi2, the z-score was 1.97 (inactive).
On to GCUUUUCCGUGAUCAUACATT against Tex14, for which the z-score is 0.0691 (inactive).
The same measure for GGCAGAAAACAAGAUAAAGTT against Eif4h: -0.325 (inactive).
The same measure for GGUGAGAUUACUGAAAGAATT against Plod2: -0.0899 (inactive); for CGAAUUGAAUUCUACGAACTT against Pmm2: 0.252 (inactive); for GGUCUUCAACAACAUUAUCTT against Hid1: 1 (inactive).
Under GGCUUCAUGCCUUAUCCACTT against Fam166a stands -0.314 (inactive).
Turning to GGCAGAAGAACUUUUCCAGTT against Capsl, the z-score is 0.874 (inactive).
As to GGCCUUUACGUCUUCCUAGTT against Zdhhc12, the z-score is -1.19 (inactive).
The same measure for CCAUCCUCAACAAGAUCGATT against Rab4b: 2.25 (active); for CGUAACUGAGUCAAUUAGUTT against Intu: 0.128 (inactive); for GGACUCUCAGAAGAAUGAUTT against Hmmr: 2.98 (active).
Consider GGCAAAGCAACAAUAUCUATT against Cct7, for which the z-score is -0.809 (inactive).
Under GGUCAUCCCAUCUUACAAATT against 4933431E20Rik stands 0.649 (inactive); under GCACGUCCUCGAUCUCUGUTT against Extl3, -0.705 (inactive); under GGUAGUGGCUUGAACAGGUTT against Vmn1r201, 0.115 (inactive).
Turning to GGAUUUAUUGACCUCUUAATT against Sp8, the z-score is 2.41 (active).
Take GGCUGGAACCCUAAUUUCUTT against Tpo: the z-score is 1.32 (inactive).
As to GGAACAGAAGUCAAGUGGATT against Acsm5, the z-score is 2.69 (active).
As for CCUAGUAACUAUCUACCUCTT against Sval3, the z-score was 0.232 (inactive).
Consider GGUAAACCUGCCAAUUUUGTT against Ovch2, for which the z-score was 1.54 (inactive).
Under GGAAAUCGUGCGUGGCUACTT against Phpt1 stands 1.57 (inactive); under GGAGAAGAACAGAACAUGATT against Igf2, 2.36 (active); under CCAGACGAGGAGAACAUCATT against Samd4b, -0.111 (inactive).
With GCUCCUCCAGAUACAUGCUTT against Tbrg1, the z-score was -0.741 (inactive).
Take GGACUUCUAGAGAAGAAGCTT against Gpn2: the z-score is 0.0803 (inactive).
The same measure for ACAGGAGUCCAUAGCCGUCTT against Aspscr1: -1.47 (inactive).
The same measure for GGUUUUCACCAUAUGCAGCTT against Zfp353-ps: 0.267 (inactive); for GCACCCAAACUUAAAAUAGTT against Spink10: -0.69 (inactive); for GCUAGUGACUUUGAGAUUGTT against Msh5: -0.75 (inactive).
As to “GCAAGUUCGAAUCCUCCGUTT against Dach2”, the z-score was 4.72 (active).
Consider GGAAGGUGAUGAAGGAUCGTT against Fam118a, for which the z-score was 0.0491 (inactive).
Take GCCCUCAGGUGGUUCUUAATT against Heatr3: the z-score is 0.443 (inactive).
The same measure for GCCAAACAUUGGUGGACAUTT against H2-D1: 0.835 (inactive); for GGUUCUGAAAUGCAUGGAGTT against Rnf6: 1.76 (inactive).
Under GGACUGAAUCUUUAAAGGUTT against Nkx1-2 stands 0.199 (inactive); under GGGCAAAUAGUCAAUGACCTT against Ces1e, 0.661 (inactive); under GGUCUUGCUGAUCAACAACTT against Adgrb2, 2.53 (active).
The same measure for GGGCUCCACAUGUUUGCAUTT against Ehmt1: 0.392 (inactive); for GGAAUCAAAGGUCAAGCCATT against Rnf181: 2.17 (active).
Consider GGAUAGGUUUCUGUAUUUATT against Znrf1, for which the z-score is 0.621 (inactive).
In the case of GGUAAUGGGACUUGGUAGGTT against Olfr1338, the z-score is -0.056 (inactive).
Regarding “GGCUGUUCUCUAGAUGAAUTT against 1810065E05Rik”, the z-score was -1.54 (inactive).
Turning to GGUAAAAUCACGCAGUAAATT against Ppp1r3a, the z-score is -0.56 (inactive).
Turning to CCAUACACAACAUUCCAGATT against Slc39a11, the z-score was 0.0339 (inactive).
Under GGAGCAUUUUAUUCAGAUGTT against Rad23b stands 2.22 (active); under GGAGCUAGUAUGUUCAACATT against Ubqln1, -0.942 (inactive).
Under “GGUGAAGCAUCAGUGACAATT against Ubxn4” stands 0.734 (inactive); under GACUCUAAACCUAGCAGCGTT against Basp1, -2.34 (active); under GGAAAACACCUACCUGUGGTT against Slc25a3, -1.48 (inactive).
Under GGUGAGAAUGUGCUUCAAUTT against Egr2 stands -0.0732 (inactive).
